Hit rate of the full screen: of about 68,000 compounds, about 2,700 (4%) showed an effect of 50% or more. For the sample, strong results were picked, then their nearest neighbours and some compounds at random.
Each compound was assayed on Plasmodium berghei (assay: Screen against P. berghei liver stage (PbLuc), transformed with Luciferase, at 2uM). Details: tested at 2 uM.
Format: functional, HepG2

SMILES | INHIBITION [%]
CN(C)CCOc1ccc(N(C)S(=O)(=O)c2cnn(C)c2)cc1 | 57.68
O=C(NC[C@]1(O)CCN(Cc2ccccc2F)C[C@H]1O)c1c[nH]cn1 | 38.96
CNc1nc(CNC(=O)Nc2cccc(F)c2)cs1 | -88.54
CCCc1cc(N2CCCC2Cn2nc(C)nc2C)n2ncnc2n1 (stereo not drawn) | 19.39
CN1CC(=O)N(c2cccc(F)c2)CC12CCN(S(=O)(=O)C1CC1)C2 (stereo not drawn) | -12.36
Cc1nc(C)n(C2CCCN(C(=O)CCCc3ccccn3)C2)n1 (stereo not drawn) | 70.27
CCn1ncc(C(=O)NCCc2nc(-c3ccncc3)n[nH]2)c1C | 9.61
CN(Cc1noc(C2CC2)n1)C1CCN(CCn2cccn2)C1 (stereo not drawn) | 10.1
O=C(Cc1ccc(S(=O)(=O)C(F)F)cc1)N1CCC1 | 17.61
Cc1nn2cccnc2c1C(=O)N1CCCC(n2cccn2)C1 (stereo not drawn) | -21.72
O=C(Nc1cnn(CCN2CCOCC2)c1)c1ccccc1Cl | 28.33
c1cnc2nc(N3CCCC3c3nnc4n3CCCCC4)ccc2n1 (stereo not drawn) | 2.06
CCCc1cc(=O)[nH]c(-c2cccc(CN3CCN4CCCC4C3)c2)n1 (stereo not drawn) | -19.98
Cc1nsc(C(=O)NCCc2ccc(F)cc2)n1 | -0.59
Cn1nccc1CCC(=O)N1CCC(c2cnccn2)CC1 | -14.13
CCc1n[nH]c(C2CN(Cc3csc(COC)n3)CCO2)n1 (stereo not drawn) | 12.58
COCC(=O)N1CC[C@]2(O)CCN(Cc3cccnc3OC)C[C@@H]2C1 | 56.49
COCCN1C(=O)CCC12CCC(NCc1nccs1)CC2 (stereo not drawn) | 75.66
CNC(=O)c1n[nH]c2c1C(c1cccc3c1OC(C)(C)C3)CC(=O)N2 (stereo not drawn) | 48.21
Cc1ccc(CN(C)C(=O)CN2CC(n3cccn3)C2)o1 | 3
c1ccc(N2CC[C@@H]3CN(Cc4ccncc4)CCO[C@@H]3C2)cc1 | -19.36
N#Cc1cccc(CN2CC3(CCCCN3c3cccnc3)CC2=O)c1 (stereo not drawn) | 12.57
CCC[C@@H]1CN(Cc2cc3c(cc2OC)OCCO3)C[C@H]1C(=O)O | 19.59
COC(=O)c1cccc(S(=O)(=O)NC(=O)c2ccccc2F)c1 | 0
COCCN1CCC(c2nc3cc(C)ccc3[nH]2)CC1 | 8.33
CN1CCC2(CC1)CN(C(=O)c1ccncc1)Cc1ccccc12 | 56.25
CC1=C[C@@H](CC#N)[C@H](C(C)C)C[C@H]1CC(=O)N1CCN(CCO)CC1 | -3.1

SMILES | INHIBITION [%]
COc1cnc(CSc2nnc(C)s2)cc1OCC(=O)NC1CCCC1 | -8.85
Cn1cc(CN2C[C@@H]3COC[C@]3(CNC(=O)c3ccco3)C2)cn1 | 67.67
CC(=O)N[C@@H]1CN(C(=O)CC2CCOCC2)C[C@H]1O | -4.48
CC(C)(CNC(=O)Nc1nccs1)N1CCOCC1 | 64.2
CCCN(CCc1ccccn1)C(=O)CCc1cnn(C)c1 | -46.85
Cc1ccc(N2CCCC(NCc3cccc4c3OCO4)C2)nn1 (stereo not drawn) | 56.02
Cc1cc(NC(=O)CN2CCc3cnc(C)nc3C2)on1 | 42.11
CN(C)Cc1cnc2n1CCN(C(=O)Cc1cccc(F)c1)CC2 | 54.82
CCc1nc(CN2CCCN(c3ncnc4ccccc34)CC2)no1 | -50.34
COCCOc1ncccc1C(=O)Nc1ccc(-n2cncn2)c(F)c1 | 69.41
O=C(NCCc1cccs1)[C@]12COC[C@H]1CN(C1CCOCC1)C2 | 17.24
CN(Cc1cn2c(n1)CN(Cc1ccc(F)cc1)CC2)Cc1ccco1 | 9.98
Cc1cccc(-c2ccc3nc(C4CCN(CC5CC5)CC4)nn3c2)c1 | -48.77
CCNc1ncc(C(=O)NCc2ccc(F)c(C(F)(F)F)c2)cn1 | -18.6
CC1COCCN1C(=O)c1cnccn1 (stereo not drawn) | -108.55
CC(=O)NCCCSC1CCCN(c2ccccc2F)C1=O (stereo not drawn) | 9.13
Cc1oncc1C(=O)N1CC[C@H]2[C@H](CO[C@@H]2CNS(C)(=O)=O)C1 | 11.37
CC(C)n1cnc(C2CN(C)c3ccc(C(=O)NC4CCCC4)cc32)n1 (stereo not drawn) | 9.36
Cc1nn(C)c(N(C)C)c1CNCCC(=O)NC1CCCCC1 | 68.24
Cc1cc(C)cc(CN2CCC3(CC2)CC(Nc2ncccn2)CO3)c1 (stereo not drawn) | 24.43
CC(C)c1nnc(NC(=O)CCC(=O)NCC2CCCO2)s1 (stereo not drawn) | 4.39
CC(=O)N1CCC(C(=O)NCc2ncc(-c3ccccc3)o2)CC1 | 45.67
O=C(O)CN1CCC(F)(F)C2(CCN(c3ccccc3)C2)C1 (stereo not drawn) | -21.78
Cc1ccc(-c2nc(CN3CCn4c(nnc4C4CC4)C3)cs2)o1 | -110.74
COCCNC(=O)C1(c2ccccc2C)CCOCC1 | -88.54
CC(c1ccon1)N(C)S(=O)(=O)NCc1ccccc1 (stereo not drawn) | -6.7
